# Source: PubChem BioAssay
# An excerpt weighted towards active compounds, which were near 4.1% of everything screened.
# ssDAF12 agonist – S. stercoralis DAF-12 nuclear receptor activators, primary screen, cell-based, luminescence, HEK293, GRIP1 co-expression, lit1-tk-luc | Nuclear hormone receptor DAF-12 (Strongyloides stercoralis) | HEK293 ssDAF-12/GRIP1 lit1-tk-luc reporter; % of 3 µM dafachronic acid response | activation, % at 6.8 µM | 370,000 tested, 1% active | AID 652126, 2013;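 active means activation above the mean over all tested compounds plus 3 SD, cut at about 0.9% in these data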;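 further: 0% = DMSO-only wells and 100% = 3 µM delta7-dafachronic acid wells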
# hgDAF12 agonist – H. glycines DAF-12 receptor agonists, primary screen, cell-based, luminescence, HEK293, GAL4 fusion, UAS-luciferase; HEK293 GAL4-hgDAF12 UAS-luciferase reporter, agonist luminescence; normalized to butyrate control; activation, % at 6.8 µM; 370,000 tested, 1.8% active;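 active means activation above a cutoff set at the mean of all screened compounds plus 3 SD, cut at about 10% in these data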;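 further: 0% = DMSO wells and 100% = sodium butyrate wells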
# DAX1 inh-1 – DAX1 (NR0B1) inhibitors, primary screen, cell-based, HEK293, Gal4-DAX1, luciferase luminescence; HEK293 Gal4-DAX1 luciferase reporter; inhibition, % at 6.75 µM; Nuclear receptor subfamily 0 group B member 1 (Homo sapiens), P51843; 340,000 tested, 0.99% active;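 active means inhibition above the mean over all tested compounds plus 3 SD, cut at about 4.2% in these data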;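 further: 0% = DAX1-transfected cells with DMSO and 100% = empty-vector control cells with DMSO; inhibition shows as a rise in luminescence from relieved DAX1 repression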
# Target sequence (P51843 207-470 limits assumed): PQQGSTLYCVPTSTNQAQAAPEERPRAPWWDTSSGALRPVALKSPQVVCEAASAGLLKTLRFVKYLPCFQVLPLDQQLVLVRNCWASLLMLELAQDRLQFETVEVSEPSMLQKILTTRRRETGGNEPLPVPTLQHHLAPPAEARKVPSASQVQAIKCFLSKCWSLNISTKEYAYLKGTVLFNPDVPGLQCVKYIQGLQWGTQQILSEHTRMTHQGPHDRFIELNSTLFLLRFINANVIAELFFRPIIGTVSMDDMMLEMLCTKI
# DAX1 inh-2 – DAX1 (NR0B1) inhibitors on StAR promoter, primary screen, cell-based, luminescence, SF-1 (NR5A1), full-length DAX-1; 370,000 tested, 1.1% active; inhibition, % at 6.8 µM; HEK293T StAR-luciferase reporter, SF-1/DAX-1 repression relief; AID 652010, 2013;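 active means inhibition above the mean over all tested compounds plus 3 SD, cut at about 3.6% in these data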;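 further: 0% = DAX-1 cells with DMSO and 100% = cells lacking DAX-1 with DMSO; higher inhibition means more luminescence from relief of DAX-1 repression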
# hcDAF-12 act – H. contortus DAF-12 nuclear receptor activators, primary screen, cell-based, luminescence, HEK293, lit1-tk-luc reporter | HEK293 hcDAF-12 lit1-tk-luc reporter; 0% DMSO, 100% Δ7-dafachronic acid | activation, % at 6.8 µM | 370,000 tested, 1.4% active | AID 652067, 2013;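 active means activation above the mean of all tested compounds plus 3 SD, cut at about 5.5% in these data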;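 further: 100% = response to 3 µM Δ7-dafachronic acid high control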
# The depositor's hits bear a star; x = no result shown.
SMILES,ssDAF12 agonist,hgDAF12 agonist,DAX1 inh-1,DAX1 inh-2,hcDAF-12 act
NNc1ncnc2c1cnn2-c1ccccc1,-0.3,2.5,3.7,0.2,2.1
COc1ccc(-n2c(SCc3ccc([N+](=O)[O-])cc3)nnc2-c2ccco2)cc1,-1.5,2.4,x,-1.1,-2.8
Nc1c(-c2cccs2)cnn1-c1nc(-c2ccc(Cl)cc2Cl)cs1,-1.2,0.7,2.5,-0.7,0.7
CCOC(=O)c1cnc(SC)nc1N,-1.1,1.1,0.1,-0.3,-0.7
Cc1ccc(N2C(=O)c3ccccc3NC2c2ccccc2O)cc1 (stereo unspecified),0.1,11.3*,-0.1,0.2,3.2
CC(=N/O)/C(C)=N\NC(=O)c1ccccn1,-0.4,13.2*,3.9,1.5,2.9
Cc1ccc(-c2nc3ccccc3s2)cc1NC(=O)c1cc(-n2cnnc2)ccc1Cl,-0.8,10.5*,-0.1,1.8,5.2
CC(C)N1CCC(=NNC(=O)c2ccccc2[N+](=O)[O-])CC1,-0.7,0.0,0.5,0.4,-0.8
CC(C)(C)NC(=O)C(c1ccc(-c2ccccc2)cc1)n1c(=O)c(-c2ccccc2)nc2ccccc21 (stereo unspecified),-0.8,-1.6,x,-0.3,-2.1
CCOc1ccc(Nc2cc(C)nc3c(C)cccc23)cc1,-1.8,-2.1,4.9*,0.3,-2.4
Clc1ccc([C@H]2OC[C@@]3(CNCc4ccccc4)CS[C@H](c4ccc(Cl)cc4)N23)cc1,-1.5,-0.9,x,x,-1.3
O=C(COc1ccc(CO)cc1Cl)Nc1ccc(F)cc1,0.5,10.9*,-0.4,2.8,5.0
Cc1ccc(S(=O)(=O)N2CCCCC2)cc1NC(=O)COC(=O)Cc1c(F)cccc1Cl,-1.8,-0.8,-1.5,-0.1,6.1*
O=C(CN1CCCC1)Nc1ccc(-c2nc3cc(NC(=O)CN4CCCC4)ccc3o2)cc1,-1.6,5.6,5.8*,-0.2,2.2
CC(=O)OC[C@H]1O[C@H](C#Cc2ccc(C(C)(C)C)cc2)C=C[C@H]1OC(=O)Nc1ccccc1,-1.2,2.9,x,0.4,-0.1
Cc1nnc(NC(=O)c2cccc(F)c2)s1,-1.3,1.3,0.8,0.4,-1.6
c1ccc(-c2nc(NCc3cccnc3)c3oc4ccccc4c3n2)cc1,0.4,8.2,-2.0,-1.5,6.3*
COc1ccc(NC(=O)Nc2nnc(-c3ccccc3F)s2)cc1,-1.4,-2.8,1.1,1.0,-1.5
C=CCN1C(=O)[C@H](CC(=O)NCC23CC4CC(CC(C4)C2)C3)[C@@]2(C(=O)OCC)CCCC=C12,-1.3,0.4,x,-1.7,-3.3
O=C(N[C@@H](Cc1cccnc1)C(=O)N1CCC[C@H]1C(=O)NCCc1ccccc1Cl)c1cccs1,-1.7,-1.3,x,0.3,-1.8
O=C(CN1C(=O)NC2(CCCCCC2)C1=O)Nc1ccc(OC(F)(F)F)cc1,-1.3,-4.0,-1.6,-1.9,-2.4
COc1cc(NC(=O)c2csc3c2CCCC3)ncn1,-0.2,12.1*,3.5,2.5,0.5
COC(=O)[C@]12C[C@H](CC(=O)NCc3cccs3)C(=O)N(Cc3cccc4ccccc34)C1=C[C@H](C(C)C)O[C@@H]2C1CC1,-1.5,-0.5,x,0.1,-0.9
CC(S(=O)(=O)c1ccccc1)S(=O)(=O)c1ccccc1,-1.3,-3.1,5.0*,-0.3,-0.9
O=C(Cc1ccccc1[N+](=O)[O-])NCc1ccncc1,1.1*,-0.4,0.7,0.4,5.3
SMILES,ssDAF12 agonist,hgDAF12 agonist,DAX1 inh-1,DAX1 inh-2,hcDAF-12 act
COc1ccccc1C(=O)COC(=O)CSC(C)C(=O)Nc1cc(C)on1 (stereo unspecified),-0.6,1.4,-0.9,-0.9,-0.4
Oc1ccccc1CNc1ccc(Br)cn1,-0.9,11.7*,2.2,1.0,4.0
CC(Sc1nnc(Nc2ccccc2)s1)C(=O)Nc1nc(-c2ccccc2)cs1 (stereo unspecified),-0.9,-0.3,5.0*,1.3,2.8
COc1cccc(/C=C2\CC3(OC(=O)C4CCCC4)CCCN2C3)c1 (stereo unspecified),-1.0,-3.5,x,0.2,-2.0
CCOc1ccc(NC(=S)NC(=O)C2CCCC2)cc1,-1.1,3.9,0.4,1.1,2.2
COc1ccc2c3n([n+]([O-])c2c1)CCN=C3c1cc(Cl)c(N)c(Cl)c1,-0.6,0.9,-0.7,-0.6,1.0
CCC(C)[C@H](NC(=O)N1CC(=O)Nc2ccccc21)C(=O)N[C@@H](Cc1c[nH]c2ccccc12)C(=O)O (stereo partly specified),-0.1,-2.2,3.5,0.6,5.9*
C#CCNC(=O)C[C@H]1C(=O)N(Cc2ccc(OC)cc2)C2=CCCC[C@@]21C(=O)OCC,-2.1,-2.4,x,0.2,-3.1
COc1ccccc1CCn1cnc(-c2cccc(F)c2)c1C(C)C,-2.1,-2.2,x,-2.3,-3.6
O=C(NC(=S)N1CCCc2ccccc21)c1ccc(Br)cc1,-1.0,3.4,0.4,0.0,5.9*
COc1ccc(/C=C2\CC3(OC(=O)c4cccc(F)c4)CCCN2C3)cc1 (stereo unspecified),-0.8,-3.5,x,1.9,1.4
N#CCCN1CCN(S(=O)(=O)c2ccc(S(=O)(=O)NCc3ccccc3)cc2)CC1,-1.6,-1.3,5.4*,1.8,0.1
Cc1ccccc1C(=O)N[C@@H](CC(C)C)C(=O)N1CCC[C@H]1C(=O)NCc1ccccc1,0.2,-0.5,x,0.2,-0.9
COc1ccc(OC)c(S(=O)(=O)N2CCCCC2C(=O)N2CCN(CCO)CC2)c1 (stereo unspecified),-1.2,2.0,x,-0.1,-1.7
COC(=O)c1ccc(NC(=S)Nc2ccccn2)cc1,-0.1,11.8*,2.8,1.6,1.9
COC(=O)[C@]12C[C@H](CC(=O)NCc3ccc(C)o3)C(=O)N(Cc3cccc4ccccc34)C1=C[C@H](C(C)C)O[C@@H]2C1CC1,-0.8,-0.1,x,-1.8,-0.2
COc1ccc(NC(=O)N2CCCCC2)cc1,-1.4,2.3,0.1,0.1,-0.9
CCN(CC)CCn1c2c(c(SCC(=O)Nc3ccc(F)c(F)c3)nc1=O)CCC2,-1.2,-2.6,-0.7,0.0,-0.2
Cc1ccc(S(=O)(=O)Nc2nc(C)cc(NCCN)n2)cc1,-1.4,2.8,4.7*,-0.3,-1.2
CCOc1ccc(CCNC(=O)c2cc3sccc3n2Cc2cccc(C)c2)cc1OCC,-2.4,-0.6,x,x,-3.5
Cc1ccc2occ(/C=N/NC(=O)c3ccc(Cl)cc3)c(=O)c2c1,-1.0,4.5,-0.3,0.1,-1.5
CC(C)c1cc(C(=O)Nc2cc(Br)ccc2O)no1,-0.6,8.9,0.3,1.4,1.0
Cc1cccc(C)c1NC(=O)C(c1ccncc1)n1c(=O)c(-c2cc3ccccc3[nH]2)nc2ccccc21 (stereo unspecified),1.0*,10.6*,x,2.5,6.4*
